The list is not random: actives were taken first. Their share in the collection is about 18%.
TDP1 cell CPT = qHTS for Inhibitors of human tyrosyl-DNA phosphodiesterase 1 (TDP1): qHTS in cells in presence of CPT. chicken DT40 Tdp1-/-;hTDP1 cells + 20 nM CPT, ATP luminescence, 48 h. Potency, µM (top dose mostly 46.2 µM), inactives show at the highest dose activity change, negative = growth inhibition, hits mostly inhibitors. 420,000 tested, 12% active. AID 686979, 2013; note: nearly all actives have a fitted effect of over 55% in size
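Chicken DT40 Tdp1-/- cells complemented with human TDP1, 400 cells/well, exposed to compounds plus 20 nM camptothecin for at least 48 h at 37 C; viability read as ATP content by CellTiter-Glo luminescence.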
VDR inhibitor = Inhibitors of the vitamin D receptor (VDR): qHTS | Vitamin D3 receptor (Homo sapiens), P11473 | VDR-SRC2-3 peptide fluorescence polarization, 2 h | Potency, µM, without a hit: max response, negative = inhibition, usual class: inhibitors | 400,000 tested, 0.93% active | AID 504847, 2011
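Measured by FP: displacement of SRC2-3 coactivator peptide from VDR by library compounds, following a two-hour ambient incubation.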
GCN5L2 inh = qHTS Assay for Inhibitors of GCN5L2; GCN5L2 HAT assay, ThioGlo1 CoA-SH fluorescence; Histone acetyltransferase KAT2A (Homo sapiens), Q92830; Potency, µM (top dose mostly 58.9 µM), for the others: at the highest dose activity change, negative = inhibition, most hits filed as inhibitors; 390,000 tested, 0.21% active; AID 504327, 2011
Target sequence (Q92830 whole entry, looked up): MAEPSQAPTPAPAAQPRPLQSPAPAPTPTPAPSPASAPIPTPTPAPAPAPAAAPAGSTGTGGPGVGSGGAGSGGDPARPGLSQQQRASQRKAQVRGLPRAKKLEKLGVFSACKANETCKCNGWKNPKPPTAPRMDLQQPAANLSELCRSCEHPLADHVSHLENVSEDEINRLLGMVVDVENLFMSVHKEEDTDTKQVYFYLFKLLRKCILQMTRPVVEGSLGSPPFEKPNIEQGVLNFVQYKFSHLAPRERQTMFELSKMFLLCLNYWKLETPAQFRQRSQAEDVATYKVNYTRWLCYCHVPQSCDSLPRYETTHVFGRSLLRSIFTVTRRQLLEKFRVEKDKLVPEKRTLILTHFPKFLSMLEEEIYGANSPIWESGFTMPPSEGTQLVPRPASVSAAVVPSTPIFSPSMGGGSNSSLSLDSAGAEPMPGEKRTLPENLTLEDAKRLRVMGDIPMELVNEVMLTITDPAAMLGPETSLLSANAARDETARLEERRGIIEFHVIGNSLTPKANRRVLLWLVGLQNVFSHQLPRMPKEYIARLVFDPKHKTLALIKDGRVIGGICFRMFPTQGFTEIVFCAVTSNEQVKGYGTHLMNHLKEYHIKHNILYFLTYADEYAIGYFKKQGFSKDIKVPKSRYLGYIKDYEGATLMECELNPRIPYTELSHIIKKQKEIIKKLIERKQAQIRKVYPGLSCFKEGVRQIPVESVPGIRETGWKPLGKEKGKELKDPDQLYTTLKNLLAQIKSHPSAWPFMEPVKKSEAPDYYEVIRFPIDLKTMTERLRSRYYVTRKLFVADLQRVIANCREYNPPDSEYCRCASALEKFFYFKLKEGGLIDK
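GCN5L2 (20nM final) in 50mM HEPES, 0.1mM EDTA pH 7.5, 0.01% Tween-20 was preincubated 15 min at room temperature with compound, then given ThioGlo1 (50uM), H3(1-25) peptide (75uM) and acetyl-CoA (70uM); CoA-thiol fluorescence (Ex340/Em540) was read at 0 and 20 min.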
TDP1 inh = qHTS Assay for Inhibitors of Tyrosyl-DNA Phosphodiesterase (TDP1); Tyrosyl-DNA phosphodiesterase 1 (Homo sapiens), Q9NUW8; recombinant TDP1, AlphaScreen DNA substrate cleavage; Potency, µM (doses to about 130 µM), without a hit: at the highest dose activity change, negative = inhibition, hits mostly inhibitors; 350,000 tested, 0.28% active; AID 485290, 2010; note: nearly all actives have a fitted effect of over 40% in size
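Compounds were preincubated with Tdp1 (1 nM final) for 15 min at room temperature before substrate (15 nM final) started a 5 min reaction; beads (10 ug/ml final) were then added for 10 min before AlphaScreen detection.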
TDP1 cell noCPT = qHTS for Inhibitors of human tyrosyl-DNA phosphodiesterase 1 (TDP1): qHTS in cells in absence of CPT. DT40 Tdp1-/- hTDP1 cells, no CPT, ATP luminescence, 48 h. Potency, µM (titrated, usually from 46.2 µM), for inactives: top-dose activity change, negative = growth inhibition, usual class: inhibitors. 420,000 tested, 15% active. AID 686978, 2013; note: nearly all actives have a fitted effect of over 55% in size
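Seeded 400 DT40-hTDP1 cells/well (vehicle DMSO, no 20 nM CPT); pinned compounds; ≥48 hr at 37 °C; CellTiter-Glo luminescence as viability measure.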
PLK1 PBD inh = qHTS for Inhibitors of PLK1-PDB (polo-like kinase 1 - polo-box domain): Primary Screen. Plk1 PBD binding of FITC phosphopeptide, fluorescence polarization. Serine/threonine-protein kinase PLK1 (Homo sapiens), P53350. Potency, µM, inactives show max response, negative = inhibition, hits mostly inhibitors. 360,000 tested, 2.8% active; note: series mostly up to about 57 µM; nearly all actives have a fitted effect of over 65% in size
* hit, by the source's call; ? = inconclusive; . = no result shown; [ ] = another dose, or the depositor's remark. Calls come from the whole dose curve; as a rule, active = well fitted curve in the direction sought with a large enough effect; inconclusive = small, poorly fitted or top-dose-only effect, or another doubt; inactive = no such curve, though single readings can be large; an effect the other way counts as inactive or inconclusive. % is set by controls: 0 for no effect and ±100 for the full control effect; potency is the fitted concentration of half-maximal effect.

SMILES	TDP1 cell CPT	VDR inhibitor	GCN5L2 inh	TDP1 inh	TDP1 cell noCPT	PLK1 PBD inh
CC1=NN(c2ccccc2)C(=O)C1C(=O)c1ccc(Cl)cc1 (stereo not given)	21µM*	-2%	-4%	8%	23µM*	-7%
Clc1ccccc1Cn1cccc1C1=NC(Cc2ccccc2)CO1 (stereo not given)	4%	-16%	-2%	5%	-16%	.
O=C(CSC(=S)N1CCCC1)NCC(=O)Nc1ccc(F)c(F)c1	0%	-8%	2%	0%	5%	-2%
COC(=O)N[C@@H](c1cccc(C)c1)[C@@H](C)[N+](=O)[O-]	.	0%	.	1%	.	.
COc1cccc(/C=N/n2c(N)c(S(=O)(=O)c3cccs3)c3nc4ccccc4nc32)c1OC	7.3µM*	0%	0%	5%	5.8µM*	-11%
CCN(c1ccccc1)S(=O)(=O)c1ccc(C(=O)N2CCCC(C(F)(F)F)C2)cc1 (stereo not given)	8.2µM*	1%	-6%	0%[0.505 µM]	23µM*	-8%
c1ccc2c(c1)sc[n+]2CCC1CCCCC1	5µM*	.	.	.	2.5µM*	.
COc1ccc(CCNC(=O)c2cc(C)nc3c2c(C)nn3-c2ccc(C)cc2)cc1OC	?	15%	0%	2%	?	.
COc1cc(OC)cc(C(=O)NCC(=O)Nc2ccc(OC)c(Cl)c2)c1	18%	16%	-5%	.	-1%	-4%
O=C(COC(=O)C1CC(=O)N(Cc2ccco2)C1)Nc1nc(-c2ccc(F)cc2)cs1 (stereo not given)	?	-25%	-1%	-1%	-6%	-4%
CCOC(=O)N1CCN(C(=O)CSc2cc(C)nc3c(-c4ccccc4OC)c(C)nn23)CC1	23µM*	-13%	-3%	8%	16µM*	0%
Cc1ccc(CNCc2cc3c(C(C)(C)C)nn(-c4ccccc4)c3[nH]c2=O)cc1	?	-13%	-27%	3%	25µM*	-5%
Cc1c(C(=O)O)oc2c1-c1nn(Cc3ccccc3Cl)cc1CC2	6%	-13%	-11%	-5%	?	.
COc1ccccc1/C=C/C(=O)Nc1ccc2c(c1)OCCO2	8.2µM*	4%	-9%	7%	10µM*	1%
Cc1ccc(NC(=O)c2cn3c4c(ccc(Cl)c4c2=O)OC(C)C3)c(C)c1 (stereo not given)	-19%	11%	3%	1%	-26%	.
COc1ccc(-c2ccc(C(=O)Nc3cccc(C(C)=O)c3)c3occc23)c(C)c1	12µM*	.	.	.	8.2µM*	-1%
CCCN1CCN(CC2=C(C(=O)OCC)C(c3ccc(Cl)cc3)NC(=O)N2)CC1 (stereo not given)	26µM*	-3%	-2%	-2%	26µM*	.
O=S(=O)(Nc1cc(Br)cc2cccnc12)c1cccc2ccccc12	.	1%	.	1%	.	.
COc1ccc(-c2noc(N3CCCC(C(=O)Nc4ccc(C(C)=O)cc4)C3)n2)cc1 (stereo not given)	?	-4%	-10%	3%	?	3%
CCCCCCSc1ccc([C@H]2N[C@@](Cc3ccccc3)(C(=O)OC)[C@H]3C(=O)N(CC)C(=O)[C@@H]23)cc1	?	3%	-4%	-1%	18µM*	-1%
CCOc1ccc(S(=O)(=O)/N=C(\N)c2ccccc2)cc1	23µM*	10%	1%	.	12µM*	-14%
COc1ccc(Cl)cc1C(=O)NCC(c1ccco1)N1CCCC1 (stereo not given)	-26%	-8%	-3%	3%	0%	1%
Cc1cccc(N2CCN(S(=O)(=O)c3ccc4c(c3)NC(=O)C(C)S4)CC2)c1C (stereo not given)	21µM*	0%	-9%	5%	?	-10%
COc1ccc(-c2nc(S(=O)(=O)c3ccccc3)c(N3CCOCC3)o2)cc1	-9%	-18%	1%	9%	-19%	-8%
Cc1ccc(-n2ncc(C(=O)NCCCN3CCCCC3)c2C2CCN(C(=O)OC(C)(C)C)CC2)cc1	?	-3%	-16%	0%	-29%	.
SMILES	TDP1 cell CPT	VDR inhibitor	GCN5L2 inh	TDP1 inh	TDP1 cell noCPT	PLK1 PBD inh
Cc1ccc(S(=O)(=O)NCc2ccccc2)cc1C(=O)NCC(=O)Nc1c(C)cccc1C	?	.	.	.	21µM*	2%
CCN(CC)S(=O)(=O)c1ccc(C)c(C(=O)Oc2cccc(-c3cnc4ccccc4n3)c2)c1	?	-5%	-11%	0%	21µM*	-10%
Cc1c(NC(=O)C(C)OC(=O)/C=C/c2ccccc2)c(=O)n(-c2ccccc2)n1C (stereo not given)	1%	-1%	-2%	-3%	2%	2%
Cc1ccc(/C=N/c2sc3c(c2C#N)CCC3)s1	0%	-3%	-7%	3%	-25%	-11%
OC(CNc1ncnc2sccc12)c1ccccc1 (stereo not given)	4.1µM*	4%	-1%	6%	5.2µM*	-4%
COc1ccc(CCNC(=O)c2ccc(Cn3c(SCc4ccccc4)nc4cccnc43)cc2)cc1	?	8%	-9%	5%	2.9µM*	.
O=Cc1c(Cl)nc2ccccn2c1=O	18µM*	-4%	?	.	16µM*	?
Cc1nn(-c2cccc(C(F)(F)F)c2)c(Cl)c1/C=N/Nc1cccc(C(=O)O)c1	-24%	?	-26%	8%	-4%	24µM*
CC(NC(=O)CN1CCN(S(=O)(=O)c2ccc(Br)cc2)CC1)c1ccccc1 (stereo not given)	0%	-9%	-7%	-3%	-26%	-3%
CSCCNC(=O)C1(C)CCN1C(=O)c1cc(C)n(C)n1 (stereo not given)	-5%	.	.	.	-2%	4%
COC(=O)Cn1c(=O)c(C)nc2ccccc21	2%	-18%	0%	6%	0%	30µM*
CCc1ccc(NS(=O)(=O)c2cc3c(cc2C)n(C)c(=O)c(=O)n3C)cc1	15µM*	-16%	-21%	.	13µM*	-1%
COCCN(C(=O)COC(=O)CCc1c[nH]c2ccccc12)c1c(N)n(Cc2ccccc2)c(=O)[nH]c1=O	5%	-8%	-6%	.	7%	-8%

Compound activity as filed in PubChem.
